# Assay results from the antibiotic and cytotoxicity screens of Wong et al. (2023).
# The campaign covered roughly 39,000 compounds. About 3,300 (8.5%) were called active. Only a selection was taken, and actives are over-represented in it overall.
# Test system: HepG2
# Assay: cytotoxicity call (relative viability < 0.9)
# Details: 10 µM
row,Structure (SMILES),cytotoxicity call
1,COCC(=O)N1C[C@@H](C)[C@H](OC)CN(C)C(=O)c2ccc(NC(=O)c3ccc(OC)cc3)cc2OC[C@@H]1C,inactive
2,C[C@@H]1CN([C@@H](C)CO)C(=O)c2cc(NC(=O)Nc3ccc(C(F)(F)F)cc3)ccc2O[C@@H](C)CCCCO[C@H]1CN(C)C(=O)Nc1cccc2ccccc12,inactive
3,C[C@@H]1CN([C@@H](C)CO)C(=O)c2cc(-c3cncnc3)cnc2O[C@@H]1CN(C)C(=O)Nc1ccc2c(c1)OCO2,inactive
4,Cc1noc(C)c1S(=O)(=O)Nc1ccc2c(c1)CC(=O)N([C@@H](C)CO)C[C@@H](C)[C@@H](CN(C)Cc1ccc(-c3ccccc3)cc1)O2,inactive
5,C[C@@H]1CN([C@@H](C)CO)C(=O)Cc2cc(NC(=O)CCCCCC(=O)Nc3ccccc3N)ccc2O[C@@H]1CN(C)C(=O)Nc1cccc2ccccc12,inactive
6,[N-]=[N+]=NCc1ccccc1C[C@]1(C(=O)NCc2ccccc2)N=C(c2ccc(OCCCO)cc2)O[C@H]1c1ccccc1,active
7,C[C@@H]1CN([C@@H](C)CO)C(=O)Cc2cc(NC(=O)C3CC3)ccc2O[C@H]1CN(C)Cc1ccc(Oc2ccccc2)cc1,inactive
8,Cn1cnc([N+](=O)[O-])c1Cl,inactive
9,C[C@@H]1CCCCO[C@@H](CN(C)Cc2ccc(Cl)c(Cl)c2)[C@@H](C)CN([C@@H](C)CO)C(=O)c2cc(NC(=O)Cc3ccccc3)ccc2O1,inactive
10,C[C@H](CO)N1C[C@H](C)[C@H](CN(C)C(=O)Nc2ccc(F)cc2)OCCCC[C@H](C)Oc2ccc(NS(=O)(=O)c3ccc(Cl)cc3)cc2C1=O,active
11,C=CCOC(=O)[C@H]1[C@@H]2C(=O)O[C@@H](c3ccccc3)[C@@H](c3ccccc3)N2[C@@H](c2ccc(OCCOC(=O)[C@H]3C[C@H]4C(=O)N[C@@H](CCCCNC(C)=O)C(=O)N4[C@H]3c3cccc(OCCO)c3)cc2)[C@]12C(=O)Nc1ccc(I)cc12,inactive
12,C[C@H](C(=O)O)N1CCCC1=O,inactive
13,COc1ccc(S(=O)(=O)Nc2cccc3c2O[C@H](CN(C)Cc2ccc(-c4ccccc4)cc2)[C@@H](C)CN([C@H](C)CO)C3=O)cc1,active
14,COc1ccc(C#Cc2ccc3c(c2)[C@]2(C(=O)N3)[C@H](c3ccc(O)cc3)N3[C@H](c4ccccc4)[C@H](c4ccccc4)OC(=O)[C@H]3[C@@H]2C(=O)N2CCCCCCC2)cc1,inactive
15,C=CCC[C@H](Cc1ccc(F)cc1)C(=O)OC[C@@H](NC(=O)[C@H](CC=C)CC(=O)N(CCO)Cc1ccccc1)c1ccccc1,inactive
16,C[n+]1cccc(C(=O)O)c1,inactive
17,O=C(Nc1ccc(C(F)(F)F)cc1)Nc1ccc2c(c1)[C@H]1C[C@H](CC(=O)N3CCc4ccccc4C3)O[C@@H](CO)[C@H]1O2,inactive
18,Cc1noc(C)c1S(=O)(=O)Nc1ccc2c(c1)C(=O)N([C@@H](C)CO)C[C@H](C)[C@@H](CN(C)S(=O)(=O)c1ccc(F)cc1)O2,inactive
19,C[C@H](CO)N1C[C@H](C)[C@@H](CN(C)Cc2ccc(C(F)(F)F)cc2)Oc2ccc(NC(=O)Nc3ccc(C(F)(F)F)cc3)cc2C1=O,inactive
20,CC(C)NC(=O)Nc1ccc2c(c1)CC(=O)N([C@@H](C)CO)C[C@@H](C)[C@@H](CN(C)S(=O)(=O)c1ccc(Cl)cc1)O2,inactive

row,Structure (SMILES),cytotoxicity call
1,C[C@H](C(=O)N(C)C[C@@H]1OCc2ccccc2-c2c(n(C)c3ccccc23)C(=O)N([C@@H](C)CO)C[C@@H]1C)c1ccccc1,inactive
2,COc1ccc(NC(=O)Nc2cccc3c2O[C@H](CN(C)C(=O)Nc2cccc4ccccc24)[C@H](C)CN([C@H](C)CO)C3=O)cc1,active
3,C[C@@H]1CN([C@@H](C)CO)S(=O)(=O)c2ccc(C#Cc3ccccc3)cc2O[C@@H]1CN(C)C(=O)CN(C)C,active
4,CN(C)CC(=O)Nc1ccc2c(c1)C(=O)N(C)[C@H]1CC[C@H](CC(=O)Nc3cccc(Cl)c3)O[C@@H]1CO2,inactive
5,COc1ccc2c3c(n(c2c1)C)[C@@H](CO)N(Cc1cc(cc(c1)OC)OC)C[C@]13CN(C1)S(=O)(=O)c1cn(cn1)C,inactive
6,COc1ccc(S(=O)(=O)N(C)C[C@H]2OCCCC[C@H](C)Oc3ccc(NC(=O)NC4CCCCC4)cc3C(=O)N([C@H](C)CO)C[C@H]2C)cc1,inactive
7,COc1ccc(CC2c3cc(OC)c(OC)cc3CC[N+]2(C)CCC(=O)OCCCCCOC(=O)CC[N+]2(C)CCc3cc(OC)c(OC)cc3C2Cc2ccc(OC)c(OC)c2)cc1OC.O=S(=O)([O-])c1ccccc1.O=S(=O)([O-])c1ccccc1 (stereo not given),inactive
8,COc1ccc(NC(=O)Nc2ccc3c(c2)C(=O)N([C@@H](C)CO)C[C@H](C)[C@H](CN(C)S(C)(=O)=O)O3)cc1,active
9,C[C@@H]1CN([C@H](C)CO)S(=O)(=O)c2ccc(C#CCN(C)C)cc2O[C@H]1CN(C)S(=O)(=O)c1cccc(F)c1,inactive
10,C[C@H](CO)N1C[C@H](C)[C@H](CN(C)Cc2ccncc2)OCCCC[C@H](C)Oc2ccc(NC(=O)Nc3ccccc3)cc2C1=O,inactive
11,C[C@@H]1CCCCO[C@H](CN(C)S(=O)(=O)c2ccc(Cl)cc2)[C@@H](C)CN([C@@H](C)CO)C(=O)c2cc(NC(=O)Nc3cccc4ccccc34)ccc2O1,inactive
12,Cc1noc(C)c1S(=O)(=O)Nc1ccc2c(c1)CC(=O)N([C@H](C)CO)C[C@H](C)[C@H](CN(C)S(C)(=O)=O)O2,inactive
13,CO[C@H]1CN(C)C(=O)c2ccc(NC(=O)Nc3ccccc3F)cc2OC[C@H](C)N(Cc2ccccc2C(=O)O)C[C@@H]1C,inactive
14,C[C@H](CO)N1C[C@H](C)[C@H](CN(C)Cc2ccc(C(F)(F)F)cc2)OCCCC[C@H](C)Oc2ccc(NC(=O)Nc3ccc(F)cc3)cc2C1=O,active
15,C[C@H](CO)N1C[C@H](C)[C@H](CN(C)Cc2ccc(-c3ccccc3)cc2)Oc2ccc(NC(=O)Cc3ccccc3)cc2C1=O,active
16,COc1ccc(NC(=O)N(C)C[C@H]2OCCCC[C@H](C)Oc3ccc(NC(=O)NC(C)C)cc3C(=O)N([C@@H](C)CO)C[C@@H]2C)cc1,inactive
17,C=C/C=C/[C@@H]1C(=C)CN([C@@H](Cc2ccccc2)C(=O)OC)[C@H]1[C@@H](O)CCn1cc(-c2ccc(C(=O)NO)s2)nn1,inactive
18,COc1ccc(CN(C)C[C@H]2OCCCC[C@H](C)Oc3ccc(NC(=O)Nc4ccc(OC)cc4)cc3C(=O)N([C@@H](C)CO)C[C@H]2C)cc1,active
19,Cc1c(-c2ccccc2)n(C[C@@H](O)CN)c2ccccc12,active
20,COc1ccc(CN(CCN(C)C)c2ccccn2)cc1.O=C(O)C=CC(=O)O,inactive

row,Structure (SMILES),cytotoxicity call
1,OC[C@H]1CC[C@@H]2O[C@H](CCc3ccc(C#CCc4ccccc4)cc3)[C@@H](n3cc(-c4ccccc4)nn3)C[C@@H]2O1,inactive
2,COc1ccc(NC(=O)Nc2ccc3c(c2)C(=O)N([C@@H](C)CO)C[C@H](C)[C@H](CN(C)C(=O)Nc2ccc4c(c2)OCO4)OCCCC[C@H](C)O3)cc1,inactive
3,C[C@@H]1CCCCO[C@H](CN(C)Cc2ccc(C(F)(F)F)cc2)[C@H](C)CN([C@@H](C)CO)C(=O)c2cc(NS(=O)(=O)c3ccccc3)ccc2O1,active
4,COc1ccc(S(=O)(=O)N(C)C[C@@H]2Oc3ccc(NS(=O)(=O)c4cccs4)cc3C(=O)N([C@@H](C)CO)C[C@@H]2C)cc1,active
5,C[C@@H]1CCCCO[C@H](CN(C)Cc2ccc(C(F)(F)F)cc2)[C@H](C)CN([C@@H](C)CO)C(=O)c2cc(NS(=O)(=O)c3ccc(F)cc3)ccc2O1,inactive
6,C[C@@H]1CN([C@H](C)CO)C(=O)c2cc(NC(=O)C3CC3)ccc2O[C@H]1CN(C)Cc1ccc(-c2ccccc2)cc1,inactive
7,O=C(NCc1ccccc1)C1=C[C@H](c2ccc3c(c2)Cc2ccccc2-3)C[C@H](OCc2ccc(CO)cc2)O1,inactive
8,C[C@@H]1CCCCO[C@@H](CN(C)CC2CCCCC2)[C@H](C)CN([C@H](C)CO)C(=O)c2cc(NC(=O)Nc3ccc4c(c3)OCO4)ccc2O1,inactive
9,C[C@H](CO)N1C[C@H](C)[C@H](CN(C)C(=O)Nc2cccc3ccccc23)Oc2ccc(NS(=O)(=O)c3cccs3)cc2CC1=O,inactive
10,O=C(NCC[C@H]1CC[C@H](NS(=O)(=O)c2cccc(F)c2)[C@H](CO)O1)C1CC1,inactive
11,CCOP(=O)(CC(=O)O[C@H]1[C@@H]2OC(=O)[C@@H](Cc3ccc4ccccc4c3)C/C=C\C[C@H](Cc3ccc4ccccc4c3)C(=O)O[C@H]2[C@@H](OC)O[C@@H]1COC(=O)NCCCCCC(=O)NO)OCC,inactive
12,COc1ccc(CN(C)C[C@@H]2Oc3ccc(NC(=O)Cn4cnnn4)cc3CC(=O)N([C@H](C)CO)C[C@@H]2C)cc1,inactive
13,C[C@H](CO)N1C[C@H](C)[C@H](CN(C)CC2CCCCC2)OCCCC[C@H](C)Oc2ccc(NC(=O)Nc3cccc4ccccc34)cc2C1=O,active
14,CN1C(=O)c2cc(NC(=O)C3CCOCC3)ccc2OC[C@H]2O[C@H](CC(=O)NCCc3ccncc3)CC[C@@H]21,inactive
15,Cc1ccc(N2CC[C@@H](CN)C2)cc1,inactive
16,Cc1ccc(S(=O)(=O)Nc2ccc3c(c2)C(=O)N([C@@H](C)CO)C[C@@H](C)[C@H](CN(C)C(=O)c2ccccc2)OCCCC[C@H](C)O3)cc1,inactive
17,COc1ccc(NC(=O)O[C@H]2[C@H](OC(=O)Nc3ccccc3-c3ccccc3)[C@H](OC(=O)Nc3ccccc3-c3ccccc3)[C@@H](OC)O[C@@H]2CO)cc1,inactive
18,C[C@@H]1CCCCO[C@H](CN(C)S(=O)(=O)c2ccccc2)[C@@H](C)CN([C@H](C)CO)C(=O)c2cc(NC(=O)Nc3ccc(C(F)(F)F)cc3)ccc2O1,active
19,CCN1CCN(Cc2ccc(C(=O)Nc3ccc(C)c(Oc4ccc5c(c4)CC(=O)N5)c3)cc2C(F)(F)F)CC1,active
20,Cc1ccc(S(=O)(=O)N(C)C[C@H]2Oc3ccc(NS(=O)(=O)c4cccs4)cc3C(=O)N([C@H](C)CO)C[C@H]2C)cc1,inactive
